# Where a name gives a salt, the structure may show the parent alone.
# Test system: Saccharomyces cerevisiae BY4741 SeMeCo community
# Assay: z-score of subpopulation abundance vs DMSO median, subpopulation auxotrophic for U; higher = larger share of this subpopulation than in DMSO controls
# Details: 10 µM; 24 h; SM minimal medium; subpopulation (auxotrophy): U
# Method: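 Fluorescent four-plasmid SeMeCo (self-establishing metabolically cooperating S. cerevisiae BY4741 community; plasmids pH-mRuby2, pL-mWasabi, pU-eCFP, pM-TagRFP657) was grown 24 h in minimal SM medium with each Selleck FDA-approved drug at 10 µM in 384-well plates. Cells were fixed and imaged by high-content confocal microscopy. For each auxotrophic subpopulation (and the prototroph), a z-score gives the deviation from the DMSO vehicle-control population median.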
row,SMILES,z-score of subpopulation abundance
1,CO[C@H]1C[C@@H]2CC[C@@H](C)[C@@](O)(O2)C(=O)C(=O)N2CCCC[C@H]2C(=O)O[C@H]([C@H](C)C[C@@H]2CC[C@@H](O)[C@H](OC)C2)CC(=O)[C@H](C)/C=C(\C)[C@@H](O)[C@@H](OC)C(=O)[C@H](C)C[C@H](C)/C=C/C=C/C=C/1C [Rapamycin (Sirolimus)],3.85
2,CCC(C)C1OC2(CCC1C)CC1CC(CC=C(C)C(OC3CC(OC)C(OC4CC(OC)C(O)C(C)O4)C(C)O3)C(C)C=CC=C3COC4C(O)C(C)=CC(C(=O)O1)C34O)O2 (stereo not given) [Ivermectin],0.12
3,CCN1CCN(C(=O)N[C@@H](C(=O)N[C@@H]2C(=O)N3[C@@H]2SC(C)(C)[C@@H]3C(=O)O)c2ccccc2)C(=O)C1=O [Piperacillin Sodium],-0.72
4,COc1ccc2c(c1)c(CC(=O)O)c(C)n2C(=O)c1ccc(Cl)cc1 [Indomethacin],0.52
5,CCC[C@@H]1C[C@@H](C(=O)N[C@@H]([C@H]2O[C@H](SC)[C@H](O)[C@@H](O)[C@H]2O)[C@H](C)Cl)N(C)C1 [Clindamycin HCl],-0.42
6,CCNC(=O)[C@@H]1CCCN1C(=O)[C@H](CCCNC(=N)N)NC(=O)[C@H](CC(C)C)NC(=O)[C@@H](CC(C)C)NC(=O)[C@H](Cc1ccc(O)cc1)NC(=O)[C@H](CO)NC(=O)[C@H](Cc1c[nH]c2ccccc12)NC(=O)[C@H](Cc1c[nH]cn1)NC(=O)[C@@H]1CCC(=O)N1 [Leuprolide Acetate],0.31
7,CCCCCCCCN=c1ccn(CCCCCCCCCCn2ccc(=NCCCCCCCC)cc2)cc1 [Octenidine Dihydrochloride],2.6
8,CCCNC(C)C(=O)Nc1ccccc1C (stereo not given) [Prilocaine],-0.13
9,COC1C(O)CC(=O)OC(C)CC=CC=CC(OC2CCC(N(C)C)C(C)O2)C(C)CC(CC=O)C1OC1OC(C)C(OC2CC(C)(O)C(O)C(C)O2)C(N(C)C)C1O (stereo not given) [Spiramycin],0.01
10,CN1CCC(=C2c3ccccc3CCc3sccc32)CC1 [Pizotifen Malate],-0.76
11,CC(=O)OCC1=C(C(=O)O)N2C(=O)[C@@H](NC(=O)CSc3ccncc3)[C@H]2SC1 [Cephapirin Benzathine],1.05
12,CCCc1nn(C)c2c(=O)[nH]c(-c3cc(S(=O)(=O)N4CCN(C)CC4)ccc3OCC)nc12 [Sildenafil],-0.11
13,Nc1ccc2cc3ccc(N)cc3nc2c1 [Proflavine],-7.03
14,C[C@]12CC[C@@H]3c4ccc(OC(=O)c5ccccc5)cc4CC[C@H]3[C@@H]1CC[C@@H]2O [Estradiol Benzoate],-0.43
15,C1N2CN3CN1CN(C2)C3 [Methenamine],0.59
16,O=c1[nH]c2ccccc2n1CCN1CCN(c2cccc(C(F)(F)F)c2)CC1 [Flibanserin],0.4
17,Clc1ccc(C(Cn2ccnc2)OCc2c(Cl)cccc2Cl)c(Cl)c1 (stereo not given) [Isoconazole nitrate],2.14
18,CC1=C(C(=O)OC(C)C)C(c2cccc([N+](=O)[O-])c2)C(C(=O)OC2CN(C(c3ccccc3)c3ccccc3)C2)=C(N)N1 (stereo not given) [Azelnidipine],0.39
19,C[C@](N)(Cc1ccc(O)c(O)c1)C(=O)O [Methyldopa],-0.29
20,CS(=O)(=O)Nc1ccc([N+](=O)[O-])cc1Oc1ccccc1 [Nimesulide],-0.45

row,SMILES,z-score of subpopulation abundance
1,CCN(CC)CCOC(=O)c1ccc(N)cc1 [Procaine HCl],-0.15
2,CCn1cc(C(=O)O)c(=O)c2cc(F)c(N3CCN(C)CC3)cc21 [Pefloxacin Mesylate],0.14
3,O=C1Nc2ccccc2C1=O [Isatin],0.43
4,Oc1cccc(O)c1 [Resorcinol],0.1
5,CC(C)NNC(=O)c1ccncc1 [Iproniazid],1.2
6,Oc1c(Cl)cc(Cl)c(Cl)c1Cc1c(O)c(Cl)cc(Cl)c1Cl [Hexachlorophene],0.01
7,O=C(O[C@H]1CN2CCC1CC2)N1CCc2ccccc2[C@@H]1c1ccccc1 [Solifenacin succinate],0.4
8,CC(c1cc2ccccc2s1)N(O)C(N)=O (stereo not given) [Zileuton],0.31
9,Nc1ccc(S(=O)(=O)Nc2ccccn2)cc1 [Sulfapyridine],-0.03
10,Cc1nnc(SCC2=C(C(=O)O)N3C(=O)[C@@H](NC(=O)Cn4cc(Cl)c(=O)c(Cl)c4)[C@H]3SC2)s1 [Cefazedone],-0.01
11,COC(=O)Nc1nc2cc(C(=O)c3ccccc3)ccc2[nH]1 [Mebendazole],1.91
12,CN[C@H]1CC[C@@H](c2ccc(Cl)c(Cl)c2)c2ccccc21 [Sertraline HCl],-0.41
13,CC[C@H]1OC(=O)C[C@@H](O)[C@H](C)[C@@H](O[C@@H]2O[C@H](C)[C@@H](O)[C@H](N(C)C)[C@H]2O)[C@@H](CCN2C[C@H](C)C[C@H](C)C2)C[C@@H](C)C(=O)/C=C/C(C)=C/[C@@H]1CO[C@@H]1O[C@H](C)[C@@H](O)[C@@H](OC)[C@H]1OC [Tilmicosin],0.52
14,C=CCN1CCCC1CNC(=O)c1cc2nn[nH]c2cc1OC (stereo not given) [Alizapride HCl],0.74
15,COc1ccc(C(=O)NCc2ccc(OCCN(C)C)cc2)cc1OC [Itopride hydrochloride],-0.45
16,CN(C)CCCN1c2ccccc2CCc2ccc(Cl)cc21 [Clomipramine HCl],1.4
17,CCCOc1ccc2c(c1)CC[C@@H]1[C@@H]2CC[C@]2(C)[C@@H](OC)CC[C@@H]12 [Promestriene],0.31
18,C#C[C@]1(O)CC[C@H]2[C@@H]3CCc4cc(OC)ccc4[C@H]3CC[C@@]21C [Mestranol],-0.41
19,O=C(Nc1ccc(Oc2ccc(Cl)cc2)c(Cl)c1)c1cc(I)cc(I)c1O [Rafoxanide],-1.44
20,CCN(CC)CCNC(=O)c1cc(Cl)c(N)cc1OC [Metoclopramide],1.49

# From the supplement of paper PMC8975748
